Data on 24 compounds can be found in PubChem BioAssay (NCATS).

Results filed as inconclusive are left out. Active and inactive are the calls of the source. The call rests on the fitted dose curve; in most records, active means well fitted inhibition curve with a large enough effect; inconclusive means small, poorly fitted or top-dose-only effect; inactive means flat fitted curve, though single readings scatter.

Holding throughout (test): qHTS profiling for inhibitors of Plasmodium falciparum proliferation (AID 504749); further: nearly all actives have a fitted effect of over 60% in size
What all share (conditions): P. falciparum in erythrocytes, SYBR Green DNA, 72 h; series mostly up to 28.7 µM

Test [1] deals with CP194. Put shortly:
(§1)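 Three-day growth assay of blood-stage parasites in erythrocytes (0.3% parasitemia, 2.5% hematocrit) at 37 C, 5% CO2, quantified by SYBR Green DNA staining after overnight detergent lysis.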

The subject of test [2] is CP201. Summed up: as §1
Test [3] relates to CP211. Put shortly: as §1
Test [4] relates to CP215. Summed up: as §1
Test [5] deals with CP217. Summed up: as §1
Test [6] relates to CP237. Put shortly: as §1
Test [7] concerns CP238. Put shortly:
as §1

Test [8] concerns CP247. Put shortly: as §1
Test [9] has as its system CP250. Summed up:
as §1

In test [10] the test system is CP203. Summed up: as §1
Potency means the concentration at half of the fitted maximal effect.

On to `NC(=O)c1ncn([C@@H]2O[C@H](CO)[C@@H](O)[C@H]2O)c1O`, for which the Potency entry in test [1], in test [2], in test [3], in [4], in test [5] and in test [6] was “inactive” throughout. The Potency entry in test [7], in [8] and in [9] was “inactive” each time.
`OCCN1CCN(CC/C=C2/c3ccccc3Sc3ccc(C(F)(F)F)cc32)CC1`: the Potency in [1] was 7.57 µM (active); in [2], 10.7 µM (active); in test [10], 9.53 µM (active); in test [3], 5.36 µM (active); in test [4] it was 12 µM (active); in test [6], 10 µM (active). Moreover, the Potency is 8.91 µM (active) in test [8] and 12.6 µM (active) in test [9].
For the compound `C[n+]1cc2c3c(ccc2c2ccc4cc5c(cc4c21)OCO5)OCO3`, the Potency entry in test [1], in [2], in [3], in [4], in test [6] and in test [7] was “inactive” each time. In addition, the Potency result in [9] is “inactive”.
Consider `CN1CCN(C2=Nc3ccccc3Oc3ccc(Cl)cc32)CC1`, for which the Potency result in test [1], in [2], in test [3], in test [4], in test [5] and in [6] was “inactive” in each case. Also, the Potency entry in [7], in test [8] and in [9] was “inactive” in each case.
As for `CC1=NS(=O)(=O)c2cc(Cl)ccc2N1`, the Potency result in test [1], in test [2], in test [3], in [4], in [5] and in test [6] was “inactive” in each case.
As to `FC(F)(F)c1ccccc1-n1ccnc1`, the Potency result in test [1], in test [2], in test [3], in test [4], in [5] and in test [6] was “inactive” each time. Further, the Potency result in [7], in test [8] and in [9] was “inactive” in each case.
With `O=C(O)CN(CCOCCOCCN(CC(=O)O)CC(=O)O)CC(=O)O`, the Potency result in test [1], in test [2], in [3], in test [4], in test [5] and in test [6] was “inactive” in each case. For the same compound, the Potency result in test [7], in test [8] and in [9] was “inactive” throughout.
As to `CCCN(CCC)CCc1cccc2c1CC(=O)N2`, the Potency result in [1], in [2], in test [3], in [4], in test [5] and in [6] was “inactive” throughout. Besides, the Potency entry in test [7], in test [8] and in test [9] was “inactive” throughout.
As to `CC(N=C(NC#N)Nc1ccncc1)C(C)(C)C` (stereo unspecified), the Potency entry in test [1], in [2], in test [3], in test [4], in test [5] and in test [6] was “inactive” throughout. In addition, the Potency entry in [7], in [8] and in test [9] was “inactive” throughout.
In the case of `CCN1CCc2nc(N)oc2CC1`, the Potency entry in [1], in test [2], in [3], in test [4], in [5] and in [6] was “inactive” each time. Besides, the Potency result in [7], in test [8] and in test [9] was “inactive” in each case.
Consider `NC(=Nc1ccccc1)Nc1ccccc1`, for which the Potency entry in test [1], in test [2], in test [3], in test [4], in [5] and in [7] was “inactive” each time. In addition, the Potency result in [8] and in test [9] was “inactive” throughout.
Take `Brc1c(NC2=NCCN2)ccc2nccnc12`: the Potency result in test [1], in test [2], in test [3], in [4], in test [5] and in [6] was “inactive” in each case. Further, the Potency result in [7], in test [8] and in test [9] was “inactive” each time.
Turning to `Nc1nc(N)c2nc(-c3ccccc3)c(N)nc2n1`, the Potency result in test [1], in test [2], in test [3], in test [4], in test [5] and in test [6] was “inactive” throughout. The Potency result in [7], in test [8] and in [9] was “inactive” throughout.
Regarding `CC(=O)Oc1cc(C(C)C)c(OCCN(C)C)cc1C`, the Potency result in [1], in test [2], in test [3], in [5], in test [6] and in test [7] was “inactive” in each case. For the same compound, the Potency entry in [8] and in [9] was “inactive” in each case.
Consider `NC(=O)c1cn(Cc2c(F)cccc2F)nn1`, for which the Potency result in test [1], in test [2], in test [3], in test [4], in [5] and in test [6] was “inactive” in each case. In addition, the Potency result in test [7], in test [8] and in [9] was “inactive” throughout.
As to `NC/C=C/C(=O)O`, the Potency result in test [1], in test [2], in test [3], in test [4], in [5] and in test [6] was “inactive” each time. The Potency entry in test [7], in test [8] and in test [9] was “inactive” in each case.
As to `C[C@]12CCC(=O)C=C1CC[C@@H]1[C@@H]2CC[C@@]2(C)[C@H]1CC[C@]2(O)C(=O)CO`, the Potency result in test [1], in test [2], in [3], in [4], in test [5] and in test [6] was “inactive” in each case. Further, the Potency result in test [7] and in test [8] was “inactive” each time.
With `CN=C(NC#N)NCCSCc1nc[nH]c1C`, the Potency entry in [1], in test [2], in [3], in test [4], in [5] and in [6] was “inactive” in each case. In addition, the Potency result in test [7], in [8] and in test [9] was “inactive” throughout.
For `CCn1cc(C(=O)O)c(=O)c2cc3c(cc21)OCO3`, the Potency result in [1], in test [2], in test [3], in test [4], in [5] and in [6] was “inactive” throughout. For the same compound, the Potency result in test [7], in test [8] and in test [9] was “inactive” throughout.
As to `CC(C)(Oc1ccc(CCNC(=O)c2ccc(Cl)cc2)cc1)C(=O)O`, the Potency entry in test [1], in test [2], in test [3], in [4], in test [5] and in test [6] was “inactive” throughout. Further, the Potency entry in test [7], in [8] and in test [9] was “inactive” each time.
For `CN(C)C(=O)Oc1cccc([N+](C)(C)C)c1`, the Potency entry in [1], in [2], in [3], in test [5], in [6] and in test [7] was “inactive” in each case. The Potency entry in [8] and in test [9] was “inactive” throughout.
Turning to `CCCCCN(CCCCC)C(=O)C(CCC(=O)O)NC(=O)c1ccc(Cl)c(Cl)c1` (stereo unspecified), the Potency entry in test [1], in [2], in test [3], in [4], in test [5] and in [6] was “inactive” throughout. The Potency result in [7], in test [8] and in [9] was “inactive” in each case.
Regarding `CCN(Cc1ccncc1)C(=O)C(CO)c1ccccc1` (stereo unspecified), the Potency result in test [1], in [2], in [3], in test [4], in test [5] and in [6] was “inactive” throughout. Moreover, the Potency entry in test [7], in test [8] and in test [9] was “inactive” throughout.
With `CC(=O)[C@@]1(O)CC[C@H]2[C@@H]3CCC4=CC(=O)CC[C@]4(C)[C@H]3CC[C@@]21C`, the Potency entry in [1], in test [2], in [3], in test [4], in test [5] and in [6] was “inactive” each time. Moreover, the Potency entry in test [7], in [8] and in [9] was “inactive” in each case.
